Records with an inconclusive call do not appear. Active and inactive are the calls of the source. Unless noted, the call rests on the fitted dose curve.
Experiments:
[1] = Nuclear factor erythroid 2-related factor 2/antioxidant responsive element (Nrf2/ARE) small molecule agonists: qHTS cell viability counter screen in human keratinocytes (AID 1919968; active means well fitted curve in the direction sought with a large enough effect in the repeat runs; an effect the other way counts as inactive or inconclusive; further: nearly all actives have a fitted effect of over 55% in size)
In short: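 Measured as CellTiter-Fluor fluorescence, this readout tracks cytotoxicity in the same wells as the ARE-luciferase screen. HaCaT reporter cells (1,500/well) received compounds after a 5 h pre-incubation and were exposed for 23 h.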

[2] = Nuclear factor erythroid 2-related factor 2/antioxidant responsive element (Nrf2/ARE) small molecule agonists: luciferase reporter gene qHTS assay in human keratinocytes (AID 1919969); further: nearly all actives have a fitted effect of over 35% in size
[3] = molecular target: Gonadotropin-releasing hormone receptor (Homo sapiens) (UniProt P30968); assay: Human gonadotropin-releasing hormone receptor (GnRHR) small molecule agonists, calcium flux assay in GnRHR-HEK293 cells (AID 1920063); further: nearly all actives have a fitted effect of over 35% in size
In short: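 Fluorescence kinetics (480 nm excitation, 540 nm emission; 3 min, 1 s steps) report calcium mobilisation in human GnRHR-HEK293 cells in agonist mode. Dye incubation: 1 h, 37 C.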

[4] = molecular target: KiSS-1 receptor (Homo sapiens) (UniProt Q969F8); assay: Human kisspeptin (KISS1R) small molecule agonists, calcium flux assay in KISS1R-HEK293 cells (AID 1920064; active means well fitted curve in the direction sought with a large enough effect in the repeat runs; an effect the other way counts as inactive or inconclusive)
In short: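 Measures KISS1R agonism through calcium-sensitive dye fluorescence in stably transfected HEK293 cells, read for 3 min after pin-tool compound delivery; 15-point titrations in triplicate.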

[5] = G protein-coupled receptor (GPCR) small molecule agonists, calcium flux assay: HEK293 wild type cell line counter screen (AID 1920065)
In short: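 Readout: fluorescence at 480 nm excitation/540 nm emission, sampled at 1 s intervals for 3 min. Cells had been cultured 18 h, then dye-loaded 1 h at 37 C before compound or ATP addition.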

[6] = p53 small molecule agonists, cell-based qHTS assay with human liver microsomes (AID 1963577)
In short: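 Fluorescence of the beta-lactamase reporter in p53RE-bla cells, detected with LiveBLAzer substrate (2 h, room temperature, dark), served as the read-out after 16 h compound exposure at 37 C with human liver microsomes and NADPH, each 0.5 mg/mL final.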

[7] = p53 small molecule agonists, cell-based qHTS assay with rat liver microsomes (AID 1963578)
In short: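 Cells carrying a p53 response element–beta-lactamase reporter were plated and rested 5 h, then dosed with compound in DMSO plus rat liver microsomes and NADPH, each at 0.5 mg/mL final. After 16 h at 37 C, LiveBLAzer substrate was added for 2 h.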

[8] = p53 small molecule agonists, cell-based qHTS assay with human liver microsomes: qHTS cell viability counter screen (AID 1963579); further: nearly all actives have a fitted effect of over 45% in size
In short: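 Cytotoxicity counter screen: p53RE-bla, 4,000 cells/well; 5 h settle, 37 C/5% CO2; cpd + HLM 0.5 mg/mL + NADPH 0.5 mg/mL (final); 16 h, 37 C; CellTiter-Glo, 30 min RT, luminescence.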

[9] = p53 small molecule agonists, cell-based qHTS assay with rat liver microsomes: qHTS cell viability counter screen (AID 1963580); further: nearly all actives have a fitted effect of over 45% in size
In short: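 HCT-116 p53RE-bla, 4,000 cells/well, 5 h pre-incubation; cpd + rat liver microsomes 0.5 mg/mL + NADPH 0.5 mg/mL (final); 16 h, 37 C; CellTiter-Glo, 30 min RT; luminescence.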

[10] = p53 small molecule agonists, cell-based qHTS assay: qHTS cell viability counter screen (AID 1963581); further: nearly all actives have a fitted effect of over 45% in size
In short: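 In the same plates used for the p53 bla reporter, HCT-116 cells given compounds for 16 h at 37 C received CellTiter-Glo; luminescence was recorded 30 min later at room temperature.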

[11] = p53 small molecule agonists, cell-based qHTS assay (AID 1963582; active means well fitted activation curve with a large enough effect in the signal ratio in the repeat runs, not every such curve was filed as active; the % refers to the signal ratio)
In short: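 Compounds are pin-transferred in DMSO onto p53RE-bla cells and incubated 16 h at 37 C. The B/G FRET beta-lactamase substrate is then applied for 2 h at RT and fluorescence recorded.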

[12] = molecular target: 5-hydroxytryptamine receptor 2A (Homo sapiens) (UniProt P28223); assay: 5-hydroxytryptamine receptor 2A (HTR2A) small molecule antagonists, cell-based qHTS assay (AID 1963586); further: nearly all actives have a fitted effect of over 45% in size
In short: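 Antagonist-mode intracellular calcium assay: DOI (4 nM) added after 5 min compound pre-incubation at room temperature to dye-loaded HTR2A-CHO cells. Fluorescence followed for 3 min, sampled every second.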

[13] = molecular target: 5-hydroxytryptamine receptor 2A (Homo sapiens) (UniProt P28223); assay: 5-hydroxytryptamine receptor 2A (HTR2A) small molecule agonists, cell-based qHTS assay (AID 1963587); further: nearly all actives have a fitted effect of over 30% in size
In short: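 Kinetic calcium-flux fluorescence (2 min, 1 sec intervals) after compound addition in agonist mode. HTR2A-CHO cells were cultured 18 h, then dye-loaded 1 h at 37 C.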

[14] = molecular target: Muscarinic acetylcholine receptor M1 (Homo sapiens) (UniProt P11229); assay: Cholinergic receptor muscarinic 1 (CHRM1) small molecule antagonists, cell-based qHTS assay (AID 1963588); further: nearly all actives have a fitted effect of over 40% in size
In short: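 CHRM1-CHO calcium-flux assay, antagonist mode. Cells were seeded 18 h, dye-loaded 1 h at 37 C and given compound for 5 min at RT, then acetylcholine was added at 50nM. FDSS fluorescence was read 3 min; 15 concentrations, three runs.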

[15] = molecular target: Muscarinic acetylcholine receptor M1 (Homo sapiens) (UniProt P11229); assay: Cholinergic receptor muscarinic 1 (CHRM1) small molecule agonists, cell-based qHTS assay (AID 1963589); further: nearly all actives have a fitted effect of over 35% in size
In short: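 Each compound was tested at 15 concentrations across three independent runs on dye-loaded CHO cells stably expressing human CHRM1, reading intracellular calcium fluorescence kinetically at 1 sec intervals.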

[16] = cAMP Responsive Elements (CRE) small molecule agonists, cell-based qHTS assay (AID 1963590)
In short: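 Cell line: CRE-bla HEK 293T; medium DMEM/10% dialyzed FBS/0.1 mM NEAA/1 mM pyruvate/25 mM HEPES; 3 h compound exposure; beta-lactamase FRET readout after 2 h substrate loading at RT.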

[17] = cAMP Responsive Elements (CRE) small molecule antagonists, cell-based qHTS assay (AID 1963591; active means well fitted inhibition curve with a large enough effect in the signal ratio in the repeat runs, not every such curve was filed as active; the % refers to the signal ratio)
In short: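 Inhibition of NKH477-driven (0.25 uM final) CRE-beta-lactamase signal in HEK293T cells, 3 h compound exposure at 37 °C, detected by FRET substrate fluorescence.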

[18] = molecular target: Beta-2 adrenergic receptor (Homo sapiens) (UniProt P07550); assay: Adrenergic beta2 receptor (ADRB2) small molecule antagonists, cell-based qHTS assay (AID 1963592); further: series mostly up to about 92 µM; nearly all actives have a fitted effect of over 50% in size
In short: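 Cells (CHO, stable ADRB2 overexpression) incubated 18-20hr at 37C; compounds added from DMSO; agonist mix (1nM isoproterenol, 100uM IBMX, 25uM Ro-20-1724) added; 0.5hr RT; d2-cAMP and anti-cAMP-cryptate added; 1hr RT; 665/615 nm read.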

[19] = molecular target: D(2) dopamine receptor (Homo sapiens) (UniProt P14416); assay: Dopamine D2 receptor (DRD2) small molecule antagonists, cell-based qHTS assay (AID 1963595; active means well fitted inhibition curve with a large enough effect in the signal ratio in the repeat runs, with a control signal flat; the % refers to the signal ratio)
In short: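 Cells were plated and grown for 24 h at 37 °C. Ro20-1724 (0.1 mM final) went in first, then compound for 10 min. NKH477 (200 nM) with quinpirole (12 nM) followed for 30 min at RT, then HTRF detection reagents for 1 h.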

[20] = molecular target: D(2) dopamine receptor (Homo sapiens) (UniProt P14416); assay: Dopamine D2 receptor (DRD2) small molecule agonists, cell-based qHTS assay (AID 1963594); further: nearly all actives have a fitted effect of over 35% in size
In short: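 cAMP accumulation in DRD2-HEK293 cells measured by HTRF after 1 h detection; compounds added 10 min before NKH477 (200nM […]) forskolin-analogue stimulation, 30 min at room temperature, with Ro20-1724 present at 0.1 mM final.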

Measured: Potency

Muscarinic acetylcholine receptor M1 (Homo sapiens), sequence (P11229 whole entry, looked up): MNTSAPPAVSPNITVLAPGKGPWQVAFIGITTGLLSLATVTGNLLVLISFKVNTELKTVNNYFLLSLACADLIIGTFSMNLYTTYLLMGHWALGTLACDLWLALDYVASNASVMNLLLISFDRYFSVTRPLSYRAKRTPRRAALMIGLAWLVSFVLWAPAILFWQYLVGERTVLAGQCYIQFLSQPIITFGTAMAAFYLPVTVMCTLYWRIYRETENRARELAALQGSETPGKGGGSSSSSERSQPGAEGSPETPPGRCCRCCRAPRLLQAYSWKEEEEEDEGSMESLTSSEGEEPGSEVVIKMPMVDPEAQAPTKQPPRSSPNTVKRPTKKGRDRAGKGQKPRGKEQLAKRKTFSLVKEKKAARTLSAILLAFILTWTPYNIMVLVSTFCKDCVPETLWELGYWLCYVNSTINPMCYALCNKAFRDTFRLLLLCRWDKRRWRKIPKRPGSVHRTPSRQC
Beta-2 adrenergic receptor (Homo sapiens), sequence (P07550 whole entry, looked up): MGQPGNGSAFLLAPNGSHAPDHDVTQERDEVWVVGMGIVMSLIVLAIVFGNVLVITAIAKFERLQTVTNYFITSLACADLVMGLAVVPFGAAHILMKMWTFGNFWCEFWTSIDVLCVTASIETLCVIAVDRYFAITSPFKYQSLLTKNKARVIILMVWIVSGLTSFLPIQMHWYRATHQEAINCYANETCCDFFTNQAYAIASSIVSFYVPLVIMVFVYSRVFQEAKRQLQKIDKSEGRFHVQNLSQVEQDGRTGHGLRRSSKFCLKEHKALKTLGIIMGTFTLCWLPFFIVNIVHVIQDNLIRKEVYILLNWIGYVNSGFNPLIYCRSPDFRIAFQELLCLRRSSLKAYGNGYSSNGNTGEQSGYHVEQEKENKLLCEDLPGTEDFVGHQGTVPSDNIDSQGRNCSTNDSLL
KiSS-1 receptor (Homo sapiens), sequence (Q969F8 whole entry, looked up): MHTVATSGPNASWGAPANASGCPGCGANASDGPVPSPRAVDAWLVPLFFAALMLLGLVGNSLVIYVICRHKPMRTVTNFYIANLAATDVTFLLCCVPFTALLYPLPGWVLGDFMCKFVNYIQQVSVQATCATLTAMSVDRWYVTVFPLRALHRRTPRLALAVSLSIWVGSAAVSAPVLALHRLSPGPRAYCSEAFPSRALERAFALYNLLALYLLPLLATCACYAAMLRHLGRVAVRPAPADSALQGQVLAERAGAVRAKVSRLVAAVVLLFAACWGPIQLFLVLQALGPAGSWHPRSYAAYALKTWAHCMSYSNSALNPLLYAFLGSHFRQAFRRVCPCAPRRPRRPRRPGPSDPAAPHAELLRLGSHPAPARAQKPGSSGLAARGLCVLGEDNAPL
D(2) dopamine receptor (Homo sapiens), sequence (P14416 whole entry, looked up): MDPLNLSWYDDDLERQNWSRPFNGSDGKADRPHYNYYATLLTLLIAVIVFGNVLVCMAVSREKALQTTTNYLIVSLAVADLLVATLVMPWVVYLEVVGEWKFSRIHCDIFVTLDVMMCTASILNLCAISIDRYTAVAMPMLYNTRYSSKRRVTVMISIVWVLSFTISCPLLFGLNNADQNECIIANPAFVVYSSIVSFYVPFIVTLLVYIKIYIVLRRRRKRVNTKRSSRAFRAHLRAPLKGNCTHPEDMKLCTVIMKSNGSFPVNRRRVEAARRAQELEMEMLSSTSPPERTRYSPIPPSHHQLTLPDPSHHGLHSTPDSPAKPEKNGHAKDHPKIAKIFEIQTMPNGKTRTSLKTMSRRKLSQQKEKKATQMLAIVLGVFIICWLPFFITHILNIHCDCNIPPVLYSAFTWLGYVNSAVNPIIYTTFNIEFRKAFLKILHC
Gonadotropin-releasing hormone receptor (Homo sapiens), sequence (P30968 whole entry, looked up): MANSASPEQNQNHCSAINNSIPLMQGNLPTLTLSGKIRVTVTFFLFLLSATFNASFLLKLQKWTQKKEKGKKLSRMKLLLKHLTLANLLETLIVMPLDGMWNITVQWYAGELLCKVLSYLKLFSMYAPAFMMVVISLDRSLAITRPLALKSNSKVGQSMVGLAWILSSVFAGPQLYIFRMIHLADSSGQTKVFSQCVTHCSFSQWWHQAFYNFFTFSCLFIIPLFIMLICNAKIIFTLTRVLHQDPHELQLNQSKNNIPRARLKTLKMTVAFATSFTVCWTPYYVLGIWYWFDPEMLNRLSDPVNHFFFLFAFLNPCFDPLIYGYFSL
5-hydroxytryptamine receptor 2A (Homo sapiens), sequence (P28223 whole entry, looked up): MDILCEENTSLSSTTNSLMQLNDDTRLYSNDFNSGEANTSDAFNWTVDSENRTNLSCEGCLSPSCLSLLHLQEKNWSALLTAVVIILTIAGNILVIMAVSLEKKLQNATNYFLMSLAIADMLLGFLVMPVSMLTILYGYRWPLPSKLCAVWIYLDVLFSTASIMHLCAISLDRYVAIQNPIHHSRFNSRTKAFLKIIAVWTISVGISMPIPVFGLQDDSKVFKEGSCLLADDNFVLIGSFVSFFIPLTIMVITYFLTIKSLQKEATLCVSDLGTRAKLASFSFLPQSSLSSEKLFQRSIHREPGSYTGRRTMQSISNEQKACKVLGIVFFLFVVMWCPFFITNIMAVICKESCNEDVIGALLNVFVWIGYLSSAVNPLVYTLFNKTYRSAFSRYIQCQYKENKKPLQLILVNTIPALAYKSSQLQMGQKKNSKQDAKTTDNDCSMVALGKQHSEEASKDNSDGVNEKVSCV

CC(N)CCCC(C)(C)O (configuration not stated)
not listed: [20]
inactive: all other assays above

O=C(CN1CCN(Cc2ccc3c(c2)OCO3)CC1)N1c2ccccc2Sc2ccccc21
inactive: all assays above

CCCCC(CC)(CO)CO
not listed: [20]
inactive: all other assays above

CC(C)c1cc(C(C)C)cc(C(C)C)c1
inactive: all assays above

O=C1CCCCO1
not listed: [20]
inactive: all other assays above

CC(C)C[P+](C)(CC(C)C)CC(C)C
inactive: all assays above

O=C(NCCCN1CCOCC1)c1ccc(Cl)cc1
inactive: all assays above
